The full list was thinned out, with hits kept by preference.
Epigenetic mod: qHTS Assay for Epigenetic Modulators | mouse C127i GFP locus derepression, cytometry, 30 h | Potency, µM (highest dose often 46.1 µM), for the others: at the highest dose GFP derepression (activation) | 0.09% of 68,000 active | AID 597, 2007; note: % of control where 0% means no effect
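Murine C127i mammary cells carrying a silenced, stably integrated CMV-driven GFP reporter were treated with compound for 30 hours at 37 C. After PBS washes, GFP-positive cells were counted by laser-scanning microplate cytometry.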
IkB sig inh: IkB Signaling | Potency, µM (doses to about 57.1 µM), for inactives: at the highest dose IkBa stabilization activation | 0.04% of 110,000 active | ABC-DLBCL IkBa-CBG/CBR dual luciferase ratio, 4 h; response scale: scaled: untreated 0%, proteasome inhibitor 100%; active = well fitted curve in the direction sought with a large enough effect in the signal ratio, not every such curve was filed as active; inconclusive = small, poorly fitted or top-dose-only effect, or a change in a side signal; the % refers to the signal ratio;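 note: potency is the fitted concentration of half-maximal effect; the direction sought is a rising ratio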
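Curves were fitted separately to fusion (green), unfused (red) and ratio luminescence, then classed by r2, magnitude and activity. Cells: OCI-Ly3, 4 h compound plus doxycycline at 37C; 10 uM MG-132 defined full response.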
CRE Fsk mod: Cell signaling CRE-BLA (Fsk stim) | AID 662, 2007 | Potency, µM (highest dose often 38.2 µM), for the others: at the highest dose activity change, negative = inhibition, hits mostly activators | 2.5% of 71,000 active | CHO CRE-bla reporter (cAMP response element driving beta-lactamase), forskolin EC10, beta-lactamase ratio; active = well fitted activation curve with a large enough effect in the signal ratio, with a control signal flat, not every such curve was filed as active; inconclusive = small, poorly fitted or top-dose-only effect, or effect the other way, or a change in a side signal; the % refers to the signal ratio; note: potency is the fitted concentration of half-maximal effect; % of control where 0% means no effect
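Reporter-gene assay: CHO cells with beta-lactamase behind cAMP responsive elements, co-treated with compound and EC10 NKH 477 for 3 hours at 37 degrees Celsius. Activity came from the 460/530 nm CCF4 emission ratio.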
Imprint erasure: qHTS Assay for Compounds that Induce Erasure of Genomic Imprints; mouse ES Peg3-LacZ reporter, beta-gal luminescence, 40 h; Potency, µM (doses to about 60.7 µM), for the others: at the highest dose activity change, positive = activation, usual class: activators; 0.02% of 110,000 active; note: potency is the fitted concentration of half-maximal effect
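Readout: BetaGlo luminescence (5 min, room temp) for LacZ from the normally silent maternal Peg3 allele in female Peg3LacZ-Neo ES cells. Cells 300/well, 40 h, 37C, 5% CO2. Data normalized per plate to negative controls.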
HBB splicing: qHTS Assay for Modulators of Hemoglobin Beta Chain Splicing; HBB splicing reporter cell assay, activation; EGFP reporter with mutant IVS2-654 intron; response scale: normalised to 500 nM splice-correcting PNA; Potency, µM (series often up to 46.1 µM), for inactives: at the top dose activation, usual class: activators; 0.06% of 65,000 active; AID 925, 2007; note: potency is the fitted concentration of half-maximal effect; 0% is about no effect
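Compounds were applied for 2 days to HeLa EGFP-654 cells, 500/well in Optimem with 2% FCS. The reporter's EGFP is disrupted by mis-splicing of beta-globin intron IVS2-654. Readout: summed well GFP fluorescence from 488 nm laser scanning; reference was 500 nM antisense […] 654 PNA.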
The depositor's hits bear a star; [ ] = dose if it differs, or a comment. Unless noted, calls come from the whole dose curve; as a rule, active = well fitted curve in the direction sought with a large enough effect; inconclusive = small, poorly fitted or top-dose-only effect, or another doubt; inactive = no such curve, though single readings can be large; an effect the other way counts as inactive or inconclusive.

How did COc1cc2cc(C(c3nnnn3C3CCCC3)N(C)C3CCCCC3)c(=O)[nH]c2cc1OC (centres undefined) do in these assays?
Epigenetic mod: -2%; IkB sig inh: 0%; CRE Fsk mod: 13µM*

Results for CCOC(=O)CSc1n[nH]c(-c2ccco2)n1 ?
IkB sig inh: -1%; CRE Fsk mod: -3%; Imprint erasure: -6%; HBB splicing: 0%

Results for CCN(CC)c1nc(Nc2ccc(Cl)cc2)nc(OCC#N)n1 ?
Epigenetic mod: 1%; IkB sig inh: 0%; CRE Fsk mod: 5µM*

Results for COc1ccccc1C1c2c(-c3ccc(Cl)cc3)n[nH]c2C(=O)N1c1ccc(C)cc1 (centres undefined) ?
IkB sig inh: inconclusive; Imprint erasure: -6%[10.9 µM]

How did O[C@@H](c1cc(-c2ccccc2)nc2c1ccc1ccccc12)C1CCCCN1 (some centres undefined) do in these assays?
Imprint erasure: -7%[10.9 µM]

Results for CCN1CCN(c2oc(-c3ccc(COc4ccc(C)cc4)o3)nc2C#N)CC1 ?
IkB sig inh: inconclusive; Imprint erasure: -15%[10.9 µM]

What do the screens show for `Cc1ccccc1Cn1cc(S(=O)(=O)c2ccc(F)cc2)c(=O)c2cc3c(cc21)OCO3`?
IkB sig inh: inconclusive; Imprint erasure: 3%[10.9 µM]

What do the screens show for `COc1ccc(N2CC(NC(=O)c3ccc(S(=O)(=O)N4CCCCC4)cc3)CC2=O)cc1` (centres undefined)?
IkB sig inh: -1%; Imprint erasure: -2%[10.9 µM]

How did COc1cc(C(c2sc3nc(C)nn3c2O)N2CCN(c3ccccc3)CC2)cc(OC)c1OC (centres undefined) do in these assays?
IkB sig inh: inconclusive; CRE Fsk mod: 2µM*; Imprint erasure: -9%; HBB splicing: -1%

What do the screens show for `O=C(CC1COc2ccccc2O1)Nc1ccccn1` (centres undefined)?
Epigenetic mod: -3%; IkB sig inh: 1%; CRE Fsk mod: -13%; Imprint erasure: 3%; HBB splicing: 1%

How did Cn1c(=O)c2c(nc(NCc3ccccc3)n2Cc2ccccc2)n(C)c1=O do in these assays?
IkB sig inh: 6%; Imprint erasure: -21%[10.9 µM]

What do the screens show for `CC(=O)Nc1ccc(S(=O)(=O)N2CCC(c3nnnn3-c3ccccc3)CC2)cc1`?
IkB sig inh: 0%; Imprint erasure: -5%[10.9 µM]

Results for Cn1c(=O)c(-c2cccs2)nc2cncnc21 ?
Epigenetic mod: 13%[9.22 µM]; IkB sig inh: 2%[11.4 µM]; CRE Fsk mod: 10µM*; Imprint erasure: -13%; HBB splicing: 3%

How did CCOc1ccc(C(=O)Nc2ccc3oc(-c4cccc5ccccc45)nc3c2)cc1 do in these assays?
IkB sig inh: 7%; Imprint erasure: -10%[10.9 µM]

Results for COCCn1c(SCc2ccc(C(=O)OC)o2)nc2ccccc2c1=O ?
Epigenetic mod: 1%; IkB sig inh: 1%; CRE Fsk mod: 13µM*; Imprint erasure: -24%; HBB splicing: 0%

What do the screens show for `Cc1cc(NCCCN2CCOCC2)n2ncc(-c3ccc(Cl)cc3)c2n1`?
Epigenetic mod: -2%; IkB sig inh: 2%; CRE Fsk mod: 1.6µM*; Imprint erasure: -9%; HBB splicing: -1%[57.5 µM]

How did COC(=O)c1ccc(CSc2nc3ccccc3c(=O)n2-c2ccc(OC)c(OC)c2)o1 do in these assays?
Epigenetic mod: 1%; IkB sig inh: 0%; CRE Fsk mod: 13µM*; Imprint erasure: -22%; HBB splicing: 0%[57.5 µM]

What do the screens show for `COc1ccc(Oc2ncc3nc(CCc4ccccc4)c(=O)n(C[C@H]4CCCO4)c3n2)cc1`?
Epigenetic mod: 3%[9.22 µM]; IkB sig inh: 1%[11.4 µM]; CRE Fsk mod: inconclusive; Imprint erasure: -1%; HBB splicing: -1%

Screening results (PubChem)
